{
  "source": "the OligoGym collection",
  "data": [
    {"biological_target": "GATA4", "assay": "pooled miR-30 sensor sort-seq; sequence = guide strand", "details": "shRNA", "values": [
      {"sequence": "TTGATGGGACGCATCTCCTCGC", "sensor-assay potency score (higher = more potent)": -0.611},
      {"sequence": "TTCTGTTGTGTTGTGTTTGTTT", "sensor-assay potency score (higher = more potent)": -0.142},
      {"sequence": "TAAAACAGAATCTTGGTTCAAA", "sensor-assay potency score (higher = more potent)": 0.268},
      {"sequence": "TTTGCTATCCTCCAAGTCCCAG", "sensor-assay potency score (higher = more potent)": -0.913},
      {"sequence": "TTCCGCATTGCAAGAGGCCTGG", "sensor-assay potency score (higher = more potent)": -0.334},
      {"sequence": "TCAAACATATCGAGATTGGGGT", "sensor-assay potency score (higher = more potent)": 0.14},
      {"sequence": "TTAGATTTATTCAGGTTCTTGG", "sensor-assay potency score (higher = more potent)": -0.334},
      {"sequence": "TTGGGCTTCCGTTTTCTGGTTT", "sensor-assay potency score (higher = more potent)": -0.283},
      {"sequence": "TTGCTGGAAGCACCGCTGGCGG", "sensor-assay potency score (higher = more potent)": -1.56},
      {"sequence": "TTTATTCAGGTTCTTGGGCTTC", "sensor-assay potency score (higher = more potent)": -0.422}
    ]},
    {"biological_target": "GCKR", "assay": "pooled miR-30 sensor sort-seq; sequence = guide strand", "details": "shRNA", "values": [
      {"sequence": "TAGCTCACGCTGGAACTTCTGG", "sensor-assay potency score (higher = more potent)": -0.719},
      {"sequence": "TTTGTCTAGATCCTGGGTCAGT", "sensor-assay potency score (higher = more potent)": -0.835},
      {"sequence": "TGTCGGAATGTTGAACTCCAGT", "sensor-assay potency score (higher = more potent)": -1.08},
      {"sequence": "TTCTGGTTAAACATGTCACTGT", "sensor-assay potency score (higher = more potent)": 0.368},
      {"sequence": "TTCTTCTCCAGACTGGTGCTGA", "sensor-assay potency score (higher = more potent)": -0.0469},
      {"sequence": "TTCGCTGTAGAGTCTCTGGTAT", "sensor-assay potency score (higher = more potent)": 0.0176},
      {"sequence": "TTTGGTGCTTAGCTCACGCTGG", "sensor-assay potency score (higher = more potent)": -0.0787},
      {"sequence": "ATCTGCTTTGTCTAGATCCTGG", "sensor-assay potency score (higher = more potent)": -0.482},
      {"sequence": "TAGGTCGAGAGCAAGAACTCTC", "sensor-assay potency score (higher = more potent)": -0.283},
      {"sequence": "TAGCAGTCGAACAATGTTCTCA", "sensor-assay potency score (higher = more potent)": -0.15},
      {"sequence": "TATCATCTGACAGTGGCTGGGG", "sensor-assay potency score (higher = more potent)": 0.728},
      {"sequence": "TTCCTTCTCATGTGCAACCTGG", "sensor-assay potency score (higher = more potent)": -0.464}
    ]}
  ]
}
